Measured values: paper PMC6212790, “How bacterial xenogeneic silencer rok distinguishes foreign from self DNA in its resident genome”
Over roughly 33,000 sequences, “e-score” has its median near -0.038; the highest 2% begin near 0.33. The full list was thinned out, with the highest values kept by preference.

biological target: T1, GST-Rok-C97-191 (Bacillus subtilis subsp. subtilis str. …, UniProt O34857 97-191); test: protein binding microarray; Rok is a gene silencer of Bacillus subtilis; high values mean tight binding; conditions: protein: recombinant; tags: GST (pTH5325, pDEST15-Magic modified); dsDNA, one strand shown
T1 sequence: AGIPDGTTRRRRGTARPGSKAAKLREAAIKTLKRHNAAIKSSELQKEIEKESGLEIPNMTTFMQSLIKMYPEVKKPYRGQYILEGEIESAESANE
Summary of the method: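 Every oligonucleotide joins a 25-mer constant primer to a 35-mer variable part drawn from a de Bruijn sequence of order 10, so each non-palindromic 8-mer appears at least 32 times and each palindromic 8-mer 16 times. The preference for every 8-mer is reported as a unitless, rank-based enrichment score (E-score). This score spans 0.5 for the most favored 8-mer to −0.5 for the most disfavored.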

| Sequence | binding signal [E-score] |
| --- | --- |
| AATGTCGC | 0.0115 |
| GCTTCACA | -0.0519 |
| AAAAGACG | 0.0272 |
| GTATAATA | 0.413 |
| TACTAGAA | 0.348 |
| CCGTACTA | 0.201 |
| CCTACCAG | 0.0329 |
| ACTAATTC | 0.373 |
| ACGCGCAT | -0.158 |
| ATCCGTAA | -0.0485 |
| ACCCGTTG | -0.159 |
| CAACGAAA | 0.00998 |
| GACTAGTC | 0.0585 |
| GCAAATAA | 0.158 |
| CCATGTAC | 0.185 |
| ACCTTCGG | -0.173 |
| CCGTACTC | 0.0243 |
| AAACAAGA | 0.025 |
| ATCTAACA | 0.192 |
| CTATAGTC | 0.122 |
| AGGTATTC | -0.0121 |
| ACCTACAT | 0.227 |
| AATCTACC | 0.447 |
| TCGGTCAA | 0.044 |
| ACTGACAT | -0.113 |

| Sequence | binding signal [E-score] |
| --- | --- |
| ATGATACG | 0.141 |
| CTGCTACC | -0.0872 |
| ATATATAG | 0.379 |
| CCTAGCTA | 0.144 |
| AATTTACT | 0.416 |
| CGTGTAGC | -0.0895 |
| AACTACAA | 0.348 |
| ATCTTCAT | 0.204 |
| AGAACTAT | 0.268 |
| GATATATA | 0.358 |
| ATTCTACC | 0.467 |
| TTAGCTAA | 0.263 |
| AGGTAATA | 0.328 |
| CTTATTAC | 0.332 |
| ATGGTAAA | 0.23 |
| GAGGAACA | -0.114 |
| ATCTACGA | 0.333 |
| GACTACCC | 0.0938 |
| AATAGTTA | 0.32 |
| AGCAGTCC | -0.0761 |
| CCCAGCAG | -0.112 |
| GCATCCAA | -0.0621 |
| AGATAGTC | 0.0233 |
| AATACTGT | 0.083 |
| GCTCACTA | 0.0154 |

| Sequence | binding signal [E-score] |
| --- | --- |
| CCAGCGTC | -0.163 |
| AGGTTGCG | -0.0431 |
| CGAGTAAA | 0.128 |
| TCGAGGCA | 0.00484 |
| GTACAAAC | 0.304 |
| AATGATGC | 0.103 |
| ATGCATAC | 0.0643 |
| CAGAACTA | 0.309 |
| AACTATCA | 0.369 |
| AACACAAA | 0.135 |
| TAGATAGA | 0.345 |
| GTTGTATA | 0.351 |
| ATTTAGGG | -0.024 |
| CACATGCA | 0.206 |
| CGAATCTA | 0.256 |
| CATTAACC | -0.0128 |
| GTATTTAA | 0.273 |
| CTGTCTCA | -0.118 |
| ACGCCTTA | 0.073 |
| AAGAACTT | -0.176 |
| ACGTTCAC | 0.0772 |
| CATAGTTA | 0.275 |
| CACCGGTA | 0.0827 |
| AGAGAATG | 0.0921 |
| GGATATAA | 0.3 |

| Sequence | binding signal [E-score] |
| --- | --- |
| AAAATAGC | 0.21 |
| ACCACTCG | -0.181 |
| TAAATTTA | 0.405 |
| CCTAGTAA | 0.145 |
| CTGCAGGC | -0.199 |
| ACTACAAC | 0.295 |
| GATTATAC | 0.238 |
| AGAAGAAA | 0.00841 |
| CCGACGTA | -0.0042 |
| TAAGCATA | 0.00925 |
| TAGCAGAA | 0.073 |
| CAACTACC | 0.271 |
| AATAGATG | 0.267 |
| AGTACTAA | 0.277 |
| TACGTTCA | 0.085 |
| AAATATTA | 0.355 |
| GCTAGTTA | 0.284 |
| ACTACATC | 0.334 |
| CTGATATA | 0.258 |
| ACCTACTA | 0.343 |
| CGACTGAA | -0.021 |
| ACAGTTGA | 0.152 |
| GTAATATA | 0.335 |
| CTACCTAA | 0.174 |
| AGTACTGG | 0.0209 |

| Sequence | binding signal [E-score] |
| --- | --- |
| AGGTAGAA | 0.433 |
| GACATATA | 0.307 |
| CTTCTACC | 0.348 |
| AAATTATC | 0.364 |
| AACTACTC | 0.363 |
| AAAACCAA | 0.0758 |
| GTACTTTA | 0.344 |
| ACCTATTC | 0.0409 |
| CATCTACA | 0.0976 |
| CCTAGATC | 0.0939 |
| CTACTTTC | 0.275 |
| GTATACTA | 0.338 |
| GTAAAATA | 0.306 |
| ATGGCACC | -0.0965 |
| GTCCTAGA | -0.199 |
| ATTATACG | 0.388 |
| AACTATAT | 0.415 |
| CGTATCAA | 0.0404 |
| ACGGTAGC | 0.0805 |
| CGCTTAGA | -0.0215 |
| GTAATAAC | 0.0936 |
| AATAAGAC | 0.0721 |
| ATTATCTG | 0.203 |
| GATATCCA | 0.0457 |
| CTAATTCC | 0.159 |

| Sequence | binding signal [E-score] |
| --- | --- |
| GTACTTAA | 0.314 |
| CAGTATGC | -0.144 |
| ACATGTTA | 0.144 |
| ATAGAAAC | 0.326 |
| ATGTAGTA | 0.407 |
| AAAATGCA | 0.153 |
| AGAAAATA | 0.342 |
| AGTAAATG | 0.205 |
| GACAGCGA | -0.193 |
| CAATTGTA | 0.251 |
| ACGTTTCC | -0.131 |
| GAGTTCAC | 0.0331 |
| AACGTGGC | -0.0901 |
| GATAAAAA | 0.234 |
| AAATTGAT | 0.0406 |
| AAAGTACA | 0.366 |
| AGCAGTAT | 0.0236 |
| GATGTAAA | 0.164 |
| GGCAAAGA | -0.188 |
| AAAGTTAG | 0.156 |
| CGACTATA | 0.122 |
| AATCTATA | 0.4 |
| ACTACTAT | 0.46 |
| ATAAAATA | 0.396 |
| ATTAATAC | 0.335 |

| Sequence | binding signal [E-score] |
| --- | --- |
| GCTATACA | 0.176 |
| ACTTCTAC | 0.231 |
| ATTAAACG | 0.0877 |
| TAGGTAGA | 0.386 |
| GAAATGTA | 0.329 |
| GACCTAGC | -0.0362 |
| AGAGAAAG | 0.159 |
| ACCGTAGT | 0.0984 |
| ACGCACCA | -0.186 |
| AATTGCGG | 0.0377 |
| CCATCGGG | -0.172 |
| ATTTCTTC | 0.204 |
| AACGCAAA | -0.043 |
| CGATAAGC | 0.0146 |
| ACTAAAAC | 0.26 |
| GACAACTA | 0.295 |
| ACTAGCAT | 0.142 |
| AAAATAGA | 0.271 |
| TAACTAAA | 0.23 |
| ATGTAAAC | 0.031 |
| AGAAACCG | -0.049 |
| ACTACTTC | 0.226 |
